Test [1] deals with Serine/threonine-protein kinase 26 (Homo sapiens) (UniProt Q9P289). To be noted: at 1 µM.
For test [2], the target named is Serine/threonine-protein kinase PAK 1 (Homo sapiens) (UniProt Q13153). To be noted: at 0.1 µM.
The target is the same in test [3]. To be noted: at 1 µM.
The target in test [4] is Serine/threonine-protein kinase PAK 2 (Homo sapiens) (UniProt Q13177). To be noted: at 0.1 µM.
The target is the same in test [5]. To be noted: at 1 µM.
Test [6] deals with Serine/threonine-protein kinase PAK 3 (Homo sapiens) (UniProt O75914). To be noted: at 0.1 µM.
Serine/threonine-protein kinase PAK 3 (Homo sapiens), sequence (O75914 whole entry, looked up): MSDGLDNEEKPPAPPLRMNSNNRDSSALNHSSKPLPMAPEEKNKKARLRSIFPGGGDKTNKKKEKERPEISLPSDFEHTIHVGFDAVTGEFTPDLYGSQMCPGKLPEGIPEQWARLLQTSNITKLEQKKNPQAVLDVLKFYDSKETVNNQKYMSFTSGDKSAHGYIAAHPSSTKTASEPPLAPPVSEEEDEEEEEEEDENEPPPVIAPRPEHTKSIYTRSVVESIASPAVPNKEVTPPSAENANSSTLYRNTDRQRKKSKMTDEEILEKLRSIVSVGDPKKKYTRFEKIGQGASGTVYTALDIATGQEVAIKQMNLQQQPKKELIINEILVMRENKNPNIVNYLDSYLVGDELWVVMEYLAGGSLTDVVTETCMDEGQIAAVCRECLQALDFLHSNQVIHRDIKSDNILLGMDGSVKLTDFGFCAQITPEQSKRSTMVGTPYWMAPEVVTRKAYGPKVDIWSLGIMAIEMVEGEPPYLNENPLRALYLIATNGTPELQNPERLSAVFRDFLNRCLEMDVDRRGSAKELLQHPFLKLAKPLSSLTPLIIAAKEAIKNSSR
For test [7] the target is unchanged. To be noted: at 1 µM.
The target in test [8] is Serine/threonine-protein kinase PAK 6 (Homo sapiens) (UniProt Q9NQU5). To be noted: at 0.1 µM.
Serine/threonine-protein kinase PAK 6 (Homo sapiens), sequence (Q9NQU5 whole entry, looked up): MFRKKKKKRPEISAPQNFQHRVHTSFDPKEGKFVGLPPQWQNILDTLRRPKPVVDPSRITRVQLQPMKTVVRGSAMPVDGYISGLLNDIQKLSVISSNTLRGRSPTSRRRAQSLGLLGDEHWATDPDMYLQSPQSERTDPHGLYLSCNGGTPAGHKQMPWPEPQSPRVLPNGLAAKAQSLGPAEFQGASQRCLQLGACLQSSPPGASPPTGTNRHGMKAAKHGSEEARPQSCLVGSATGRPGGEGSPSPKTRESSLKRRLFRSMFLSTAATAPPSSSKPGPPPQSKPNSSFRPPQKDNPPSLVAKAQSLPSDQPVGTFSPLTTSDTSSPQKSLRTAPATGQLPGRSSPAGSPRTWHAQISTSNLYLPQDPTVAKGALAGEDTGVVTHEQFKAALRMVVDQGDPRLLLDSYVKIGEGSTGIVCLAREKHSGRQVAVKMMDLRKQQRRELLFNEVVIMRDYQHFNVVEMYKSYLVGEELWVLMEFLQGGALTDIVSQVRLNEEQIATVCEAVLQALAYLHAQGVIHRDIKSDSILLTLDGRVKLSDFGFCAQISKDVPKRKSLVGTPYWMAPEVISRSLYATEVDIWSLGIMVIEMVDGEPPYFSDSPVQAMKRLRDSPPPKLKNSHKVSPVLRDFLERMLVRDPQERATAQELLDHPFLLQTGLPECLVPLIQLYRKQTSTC
For test [9] the target is unchanged. To be noted: at 1 µM.
For test [10], the system named is Tyrosine-protein kinase ABL1 (Homo sapiens), P00519 [E255K]. To be noted: at 0.1 µM.
For test [11] the test system is unchanged. To be noted: at 1 µM.
Test [12] concerns Tyrosine-protein kinase ABL1 (Homo sapiens), P00519 [H396P]. To be noted: at 0.1 µM.
Test [13] has the same test system. To be noted: at 1 µM.
Test [14] concerns Tyrosine-protein kinase ABL1 (Homo sapiens), P00519 [M351T]. To be noted: at 0.1 µM.
Test [15] shares this test system. To be noted: at 1 µM.
The subject of test [16] is Tyrosine-protein kinase ABL1 (Homo sapiens), P00519 [Q252H]. To be noted: at 0.1 µM.
Test [17] shares this test system. To be noted: at 1 µM.
Test [18] deals with Tyrosine-protein kinase ABL1 (Homo sapiens), P00519 [T315I]. To be noted: at 0.1 µM.
Test [19] concerns the target Serine/threonine-protein kinase PAK 5 (Homo sapiens) (UniProt Q9P286). To be noted: at 0.1 µM.
The target is the same in test [20]. To be noted: at 1 µM.

The structures appear in SMILES notation.

Among the data in ChEMBL document CHEMBL1961873, “Compounds: GSK PKIS; Assays: Nanosyn kinase panel” (2012) are inhibition values, retold here.

Serine/threonine-protein kinase PAK 1 (Homo sapiens), sequence (Q13153 whole entry): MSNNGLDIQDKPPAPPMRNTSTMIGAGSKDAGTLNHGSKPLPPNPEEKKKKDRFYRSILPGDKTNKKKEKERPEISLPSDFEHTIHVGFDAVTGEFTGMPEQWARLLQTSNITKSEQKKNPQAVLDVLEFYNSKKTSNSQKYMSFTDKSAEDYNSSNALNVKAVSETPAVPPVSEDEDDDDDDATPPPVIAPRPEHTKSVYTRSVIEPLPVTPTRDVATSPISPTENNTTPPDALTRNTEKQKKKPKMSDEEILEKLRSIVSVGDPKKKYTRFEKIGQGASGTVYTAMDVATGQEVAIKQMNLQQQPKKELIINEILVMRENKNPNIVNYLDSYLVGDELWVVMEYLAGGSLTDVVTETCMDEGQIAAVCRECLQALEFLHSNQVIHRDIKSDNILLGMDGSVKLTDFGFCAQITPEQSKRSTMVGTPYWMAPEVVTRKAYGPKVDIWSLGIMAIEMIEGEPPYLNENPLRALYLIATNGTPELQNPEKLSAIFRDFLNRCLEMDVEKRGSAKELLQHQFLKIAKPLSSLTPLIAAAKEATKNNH
Serine/threonine-protein kinase PAK 2 (Homo sapiens), sequence (Q13177 whole entry): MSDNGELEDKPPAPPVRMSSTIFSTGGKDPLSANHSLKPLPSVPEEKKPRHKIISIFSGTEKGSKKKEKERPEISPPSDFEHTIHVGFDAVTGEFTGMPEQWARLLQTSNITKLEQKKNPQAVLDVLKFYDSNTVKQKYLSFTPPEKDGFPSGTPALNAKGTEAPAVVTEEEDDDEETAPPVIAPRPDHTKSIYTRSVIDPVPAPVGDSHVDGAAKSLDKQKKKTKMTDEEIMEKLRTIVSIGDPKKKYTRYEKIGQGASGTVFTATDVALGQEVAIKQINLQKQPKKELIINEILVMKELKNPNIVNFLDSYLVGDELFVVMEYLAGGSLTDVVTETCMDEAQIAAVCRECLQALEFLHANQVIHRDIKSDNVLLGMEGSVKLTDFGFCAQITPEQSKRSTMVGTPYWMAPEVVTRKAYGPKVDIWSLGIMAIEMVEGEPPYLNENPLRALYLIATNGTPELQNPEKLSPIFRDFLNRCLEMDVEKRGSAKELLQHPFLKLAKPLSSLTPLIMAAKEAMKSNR
Serine/threonine-protein kinase 26 (Homo sapiens), sequence (Q9P289 2-416 limits assumed): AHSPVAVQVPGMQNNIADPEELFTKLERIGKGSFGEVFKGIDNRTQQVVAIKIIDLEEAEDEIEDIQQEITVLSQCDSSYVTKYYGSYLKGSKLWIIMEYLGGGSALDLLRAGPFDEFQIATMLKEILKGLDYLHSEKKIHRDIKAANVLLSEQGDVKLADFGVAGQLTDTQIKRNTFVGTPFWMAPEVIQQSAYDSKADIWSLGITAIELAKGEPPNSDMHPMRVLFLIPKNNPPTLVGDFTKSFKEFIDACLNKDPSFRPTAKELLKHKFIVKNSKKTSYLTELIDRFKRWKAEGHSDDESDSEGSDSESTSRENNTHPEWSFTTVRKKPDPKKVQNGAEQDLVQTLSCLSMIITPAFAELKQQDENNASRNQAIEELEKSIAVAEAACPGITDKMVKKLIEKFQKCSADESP
Serine/threonine-protein kinase PAK 5 (Homo sapiens), sequence (Q9P286 whole entry, looked up): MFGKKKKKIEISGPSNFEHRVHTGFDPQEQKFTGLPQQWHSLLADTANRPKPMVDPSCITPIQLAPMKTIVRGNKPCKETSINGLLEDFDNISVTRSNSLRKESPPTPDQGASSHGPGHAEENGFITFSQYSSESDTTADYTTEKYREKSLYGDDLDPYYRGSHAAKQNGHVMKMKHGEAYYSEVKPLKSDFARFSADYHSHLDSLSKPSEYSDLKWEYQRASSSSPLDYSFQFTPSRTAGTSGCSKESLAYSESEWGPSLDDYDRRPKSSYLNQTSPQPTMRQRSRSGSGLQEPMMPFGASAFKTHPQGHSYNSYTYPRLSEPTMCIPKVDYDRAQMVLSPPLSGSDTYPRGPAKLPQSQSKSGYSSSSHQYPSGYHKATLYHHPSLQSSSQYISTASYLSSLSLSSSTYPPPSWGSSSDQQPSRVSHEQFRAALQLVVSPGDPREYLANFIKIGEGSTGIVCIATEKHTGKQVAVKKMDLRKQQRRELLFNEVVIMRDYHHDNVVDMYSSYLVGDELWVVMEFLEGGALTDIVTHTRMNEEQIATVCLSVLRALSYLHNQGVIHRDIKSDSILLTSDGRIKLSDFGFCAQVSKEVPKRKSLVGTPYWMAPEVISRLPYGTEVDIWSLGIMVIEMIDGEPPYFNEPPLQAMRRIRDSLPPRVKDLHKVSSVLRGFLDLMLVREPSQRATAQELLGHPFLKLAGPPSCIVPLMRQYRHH

What is called inhibition is the relative decrease from the control value, in per cent. For `CS(=O)(=O)Nc1cccc(-c2ccc3c(NC(=O)C4CC4)n[nH]c3c2)c1`, the inhibition in test [1] is 1.22%; in [2] it was 2.69%; in test [3] it was 3.3%; in test [4] it was 0.99%; in [5] it was 0.37%; in test [6], 0.48%. Besides, the inhibition in [7] was 1.23%; in [8], -7.16%; in test [9] it was -4.78%; in [10], 1.67%; in [11] it was 7%; in test [12], 2.46%. The inhibition in [13] amounted to 16.8%; in test [14] it was 3.14%; in [15] it was 16%; in test [16] it was 0.49%; in test [17] it was 7.01%; in test [18], 3.71%.

Consider `CCn1c(-c2nonc2N)nc2ccc(F)cc21`, for which the inhibition in [1] amounted to 3.36%; in [2], 12%; in [3] it was 11.2%; in test [4], 3.1%; in test [5], 3.8%; in [6], 7.78%. In addition, the inhibition in test [7] was 6.52%; in test [19] it was -1.6%; in test [8], 2.06%; in [9], 0.67%; in [10], 2.57%; in test [11], 4.59%. The inhibition in test [12] came to 4.55%; in [13], 4.61%; in test [14] it was 2.2%; in [15], 2.4%; in test [16], 4.86%; in [17], 3.17%. The inhibition in test [18] worked out at 3.34%.

On to `ON=C1CCc2cc(-c3nc(C4CCNCC4)[nH]c3-c3ccncc3)ccc21`, for which the inhibition in test [1] is -1.63%; in [2], 2.01%; in [3], 2.16%; in [4], -0.65%; in [5] it was -0.29%; in [6] it was -0.94%. Besides, the inhibition in [7] was -0.23%; in [8], 0.23%; in test [9], 0%; in [10], -0.03%; in test [11] it was 0.64%; in [12], 0.53%. Further, the inhibition in test [13] is 2.54%; in test [14], 0.36%; in test [15], 1.06%; in [16], 1.13%; in [17] it was 2.38%; in test [18], 1.29%.

For `Nc1nccc(-c2c(-c3ccc(F)cc3)ncn2CCCN2CCOCC2)n1`, the inhibition in test [1] came out at 11.2%; in [2] it was 9.14%; in test [3], 6.55%; in test [4], 1.64%; in [5] it was 1.75%; in test [6], 5.89%. In addition, the inhibition was 4.41% in test [7]; 3.01% in [20]; -1.31% in test [8]; 3.15% in test [10]; 4.81% in test [11]; 2.47% in [12]. Besides, the inhibition in [13] came out at 4.57%; in [14], 0.51%; in test [15], 3.75%; in [16] it was 2.53%; in [17] it was 6.74%; in test [18] it was 2.38%.

For `O=S(=O)(CCOCc1ccc(-c2ccc3ncnc(Nc4ccc(OCc5cccc(F)c5)c(Cl)c4)c3c2)o1)c1ccccc1`, the inhibition in test [1] is 0.25%; in test [2], 4.98%; in test [3], 5.84%; in test [4] it was -0.35%; in test [5] it was 0.7%; in [6], 0.57%. In addition, the inhibition in test [7] was 2.12%; in test [19], 0.21%; in test [20] it was -1.3%; in test [9], -7.47%; in [10], 0.44%; in test [11] it was -0.12%. In addition, the inhibition in test [12] was 0.4%; in test [13], 2.46%; in [14], 1.57%; in [15], 0.99%; in [16], 3.02%; in test [17], 3.04%. Besides, in [18], the inhibition is -0.12%.

With `Cc1ccc2c(c1)/C(=N/Nc1ccc(S(N)(=O)=O)cc1)C(=O)N2`, the inhibition in test [1] was 17.1%; in test [2], -1.7%; in test [3], 5.13%; in test [4], 0.16%; in test [5] it was -0.31%; in test [6], 0.21%. Also, the inhibition in test [7] is -1.09%; in test [19] it was -8.51%; in test [8], -4.78%; in [9] it was -8.53%; in test [10], 0.74%; in [11], 3.57%. In addition, the inhibition was -0.31% in test [12]; 5.97% in test [13]; 0.64% in [14]; 8.33% in test [15]; 1.64% in test [16]; 7.52% in test [17]. The inhibition in test [18] worked out at 1.43%.

Take `CN1CCN(C(=O)c2ccc(NC(=O)Nc3ccc(N(C)c4ccnc(Nc5ccc(CS(C)(=O)=O)cc5)n4)cc3)cc2)CC1`: the inhibition is 12.8% in test [1]; -0.46% in [2]; 6.1% in [3]; 0.16% in test [4]; 1.51% in [5]; 1.85% in test [6]. The inhibition in test [7] is 5.09%; in test [19], 3.35%; in test [20], 17.6%; in [9], -8.2%; in [10], 3.11%; in test [11] it was 29.9%. Further, the inhibition in test [12] amounted to 18.1%; in test [13], 67.8%; in test [14], 24.1%; in test [15], 72.6%; in [16], 21%; in test [17] it was 69.6%. In addition, in test [18], the inhibition was 17.6%.

`Nc1ccc(C#Cc2cncnc2Nc2ccc(OCc3cccc(F)c3)c(Cl)c2)cc1`: the inhibition in [1] is -2.17%; in test [2] it was 0.57%; in test [3] it was 1.46%; in test [4], 0.83%; in test [5] it was 0.22%; in [6], 3.57%. Besides, the inhibition in [7] is 2.79%; in [19], 0.61%; in test [20], 2.79%; in test [8], -4.23%; in [9], -1.86%; in test [10], 2.88%. Besides, the inhibition in test [11] was 3.39%; in [12], 2.21%; in test [13], 2.72%; in test [14], -1.21%; in test [15] it was 0.91%; in test [16], 2.9%. Further, the inhibition in test [17] came to 2.24%; in test [18], 1.6%.

In the case of `COc1ccc2ncnc(Nc3ccc(OCc4ccccc4)cc3)c2c1`, the inhibition in test [1] was -1.42%; in test [2], 0.31%; in [3], 3.44%; in test [4], -0.61%; in test [5] it was 0.47%; in test [6], 2.33%. The inhibition in [7] was 2.78%; in [19], -6.57%; in test [20] it was -2.45%; in test [8] it was -7.36%; in test [10] it was 1.91%; in [11] it was 2.75%. Further, the inhibition in test [12] was 1.73%; in test [13], 4.61%; in test [14] it was -1.29%; in [15], 2.67%; in test [16], 0.25%; in test [17], 4.68%. Further, the inhibition in test [18] turned out to be 0.02%.

For `COC(=O)Nc1nc2cc(Oc3ccc(NC(=O)Nc4cccc(Br)c4)cc3)ccc2[nH]1`, the inhibition in test [1] was 9.97%; in test [2] it was -0.8%; in [3], 6.23%; in [4], 0.73%; in [5], 0.39%; in [6] it was 2.85%. In addition, the inhibition was 2.59% in test [7]; -1.29% in [19]; -0.7% in [20]; -5.52% in test [8]; -4.46% in [9]; 4.52% in test [10]. Besides, the inhibition in test [11] worked out at 5.09%; in test [12], 16.4%; in test [13], 35%; in test [14], 42.6%; in test [15] it was 54.6%; in [16], 39.7%. In addition, the inhibition came out at 57.8% in test [17] and 30.1% in test [18].

Take `COc1cccc(-n2ncc3c(N/N=C/c4ccc(C)cc4)ncnc32)c1`: the inhibition is -3.2% in [1]; 10% in test [2]; 9.32% in test [3]; 1.75% in [4]; 1.47% in test [5]; 6.06% in [6]. The inhibition in test [7] was 6.42%; in [19], 6.1%; in test [20], 10.7%; in test [9] it was -8.44%; in test [10], 18.9%; in [11] it was 65.3%. Further, the inhibition in test [12] was determined as 28.1%; in test [13] it was 73.5%; in test [14], 25.4%; in [15], 73.7%; in [16], 37.6%; in test [17] it was 81.4%. In test [18], the inhibition is 5.28%.

Regarding `Cc1ccc2c(-c3ccnc(Nc4cccc(C(F)(F)F)c4)n3)c(-c3ccccc3)nn2n1`, the inhibition is 13.3% in test [1]; 9.96% in [2]; 8.06% in [3]; 1.38% in [4]; 1.7% in test [5]; 5.11% in test [6]. The inhibition in test [7] was 5.68%; in test [19] it was -4.38%; in [20], -7%; in test [9], -8.69%; in test [10], 3.52%; in [11], 19.7%. Besides, the inhibition came out at 11.3% in test [12]; 44.8% in test [13]; 24.1% in test [14]; 68.2% in test [15]; 24.2% in [16]; 69.1% in test [17]. For the same compound, in test [18], the inhibition came to 6.16%.

On to `NS(=O)(=O)c1ccc(NC=C2C(=O)Nc3ccc4ncsc4c32)cc1`, for which the inhibition worked out at 78.9% in [1]; 7.91% in test [2]; 8.35% in [3]; 2.5% in test [4]; 4.68% in test [5]; 5.33% in test [6]. For the same compound, the inhibition in test [7] was 6.6%; in test [20] it was 5.11%; in test [8] it was 0.36%; in test [9], -1.77%; in test [10] it was 6.89%; in test [11] it was 37.9%. Further, the inhibition stood at 10.9% in [12]; 46.7% in test [13]; 10.9% in test [14]; 50.6% in [15]; 14.4% in test [16]; 56.3% in test [17]. Moreover, in test [18], the inhibition is 15%.
